PubChem BioAssay AID488899 (Broad Institute, 2010)
The whole screen tested about 330,000 compounds, of which about 2,800 (0.85%) were called active.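 Rule for the calls: active = mean inhibition across replicates of 60% or more, whatever share of single replicates reaches that level; inconclusive = some that reach 60%, reason not given; inactive = mean inhibition across replicates below 60%.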 The list comes from a sample in which actives are over-represented; it also holds similar structures and randomly drawn compounds.

Assay: inhibitors of MITF-dependent TRPM1 promoter reporter, primary screen, cell-based, SK-MEL-5, single point, luciferase (AID 488899)
Settings: SK-MEL-5 TRPM1 promoter luciferase, 24 h; at 12.5 µM; hits give high values

inhibition, active:
COc1ccccc1-n1nnnc1S(=O)(=O)Cc1ccc(Cl)cc1 73.6%
NC(N)=Nc1nc(-c2ccccc2)c2cc(Cl)ccc2n1 85.2%
CC(=O)Nc1ccc(Nc2c3ccccc3nc3ccccc23)cc1 62.4%
O=C(CCl)Nc1ccc(Sc2ccc(NC(=O)CCl)cc2)cc1 88.6%
Cc1nnc(N/N=C/c2ccccn2)[nH]c1=O 79.6%
C/C(=N\NC(=O)Cc1ccc(Cl)cc1)c1ccccn1 80%
CCOc1ccc(-n2c(O)c(/C=N/Nc3nc(C)cc(C)n3)c3ccccc3c2=O)cc1 67.6%
CCN(CC)S(=O)(=O)c1ccc(NC(=O)c2cccnc2Cl)c(NC(=O)c2cccnc2Cl)c1 74.2%
Cc1ccc(-c2cn3cc(C)ccc3n2)cc1 93.3%

inhibition, inactive:
COc1ccccc1N1CCN(/N=C\C(Br)=C\c2ccccc2)CC1 -56.4%
COc1ccc(C(=O)N[C@H](C(=O)NCc2ccccc2)C(C)C)cc1 9.58%
CN(C)CCn1c2c(c(SCC(=O)Nc3ccccc3C(F)(F)F)nc1=O)CCCC2 1.54%
CC(OC(=O)CNC(=O)c1ccc(Cl)c([N+](=O)[O-])c1)C(=O)NCc1ccco1 (stereo not given) -4.83%
COc1ccccc1NC(=O)N(O)C1(C#N)CCCCC1 -7.2%
COc1cccc(Oc2ccc(N)cc2)c1 -4.14%
Cc1cc(=O)oc2cc(OCC(=O)N3CCN(c4ccc(F)cc4)CC3)c(Cl)cc12 -0.292%
COc1ccc(CC(=O)NC2CCSc3ccccc32)cc1OC (stereo not given) 3.11%
CC(=O)Nc1ccc(S(=O)(=O)NC2Cc3ccccc3C2)cc1 4.61%
CCOC(=O)c1c(NC(=O)CN2C(=O)NC3(CCC(C)CC3)C2=O)sc(C)c1CC (stereo not given) 0.199%
Cc1ccc(CN(Cc2cccnc2)C(=S)Nc2cc(Cl)ccc2C)cc1 1.58%
C=CCn1cc(C(=O)NCc2ccc(Cl)cc2)c(=O)c2cc(S(=O)(=O)N(CC)CC)ccc21 -5.87%
CN(/N=C/c1ccccc1)C(=S)c1ccccc1 1.77%
Cn1c(NC(=O)c2ccccc2)nc2ccccc21 -26.1%
O=C1CC(c2ccccc2)C(c2ccccc2)=NN1 (stereo not given) 5.8%
CCCN(CCC)S(=O)(=O)c1ccc(C(=O)NNC(=O)c2cc(OC)c(OC)c(OC)c2)cc1 4.09%
CCN(CC)C(=O)CN(c1cccc([N+](=O)[O-])c1)S(=O)(=O)c1ccccc1 -4.33%
Cc1cc(NC(=O)CN2CCCC(C)C2)n(-c2nc3ccccc3s2)n1 (stereo not given) 1.1%
COc1ccc(C(=O)Nc2ccnn2C2CCN(Cc3ccncc3)CC2)cc1 -5.32%
CN(C(=O)c1cc2c(=O)n3ccccc3nc2s1)C1CCCCC1 -36.7%
CCOc1nc(NCCN2CCOCC2)nc(Nc2ccc(C)cc2)n1 -2.25%
C[C@H]1CN([C@@H](C)CO)C(=O)Cc2cc(NC(=O)Cc3ccccc3)ccc2O[C@H]1CN(C)S(=O)(=O)c1cccs1 14.1%
O=C(COC(=O)CSc1nnc(-c2ccc(Cl)cc2)o1)Nc1cc(Cl)cc(Cl)c1 -3.64%
Cc1ccc(S(=O)(=O)C2C(=O)NC3(C)CC2c2ccccc2O3)cc1 (stereo not given) 4.13%
CCOC(=O)c1c(S(=O)(=O)NCC(=O)Nc2ccc(C)cc2)c(C)n(C)c1C 7.89%
COCCn1c(=NC(=O)c2ccccc2[N+](=O)[O-])sc2cc(S(C)(=O)=O)ccc21 -52%
CCOc1ccc(N(C)S(=O)(=O)c2cnc[nH]2)cc1 6.77%
COc1ccc(OCCNS(=O)(=O)Cc2ccccc2)cc1 0.0862%
O=C(CSc1ccccc1F)NC1CCS(=O)(=O)C1 (stereo not given) -4.88%
N#CC1=C(N)Oc2cc(N)ccc2C1c1ccccc1 (stereo not given) 23.5%
COc1ccc(C(=O)OCC(=O)c2cc(C)n(CC3CCCO3)c2C)cc1[N+](=O)[O-] (stereo not given) -13.5%
O=C1[C@@H](c2ccccc2)[C@@H](c2ccccc2)N1c1cccnc1 -10.4%
COCCSc1nnc(NC(=O)CCS(=O)(=O)Cc2ccccc2)s1 -6.5%
O=[N+]([O-])c1ccccc1/C=C/CN1CCC(O)CC1 -6.15%
Nc1nonc1-n1nnc(C(=O)N/N=C/c2cc(Br)ccc2O)c1CSC1=NCCS1 17.4%
O=S(=O)(NCc1ccccc1Cl)c1cnc[nH]1 9.3%
CCOc1ccc(N/C=C/C(=O)c2ccccc2)cc1 8.94%
COCCN1C(=O)C(=O)/C(=C(/O)c2ccc(S(=O)(=O)N3CCOCC3)cc2)C1c1ccc(OC)c(OC)c1 (stereo not given) 2.98%
Cc1ccc(/C=C2/SC(=S)N(CCC(=O)NCCCN3CCOCC3)C2=O)cc1 -20.1%
CN(C(=O)CSc1nncc2ccccc12)C1CCCCC1 -4.81%
Cc1ccc2nc(-c3ccc(Br)cc3)cn2c1 50.5%
Cc1ccc(-c2csc(NC3OC(=O)c4ccccc43)n2)cc1 (stereo not given) 31.3%
O=C(CCl)Nc1cccc(CP(=O)(c2ccccc2)c2ccccc2)c1 5.96%
CN(C)CCNC(=O)Nc1cccc(Cl)c1Cl 5.71%
C#CCOCCOCCOCCNc1nc(N2CCN(C(=O)CCCCCCCCCCNC(=O)Cn3cc(CCCCCN)nn3)CC2)nc(N2CCN(C(=O)CCCCCCCCCCNC(=O)[C@H](CO)n3cc(CCCSC)nn3)CC2)n1 23.1%
CCN(CC)c1ccc(/C=N/NC(=O)c2cnccn2)c(O)c1 25.3%
